According to ChEMBL document CHEMBL1961873, “Compounds: GSK PKIS; Assays: Nanosyn kinase panel” (2012):

What follows are compounds tested against Macrophage colony-stimulating factor 1 receptor (Homo sapiens) (UniProt P07333). Conditions: at 1 µM.
Macrophage colony-stimulating factor 1 receptor (Homo sapiens), sequence (P07333 whole entry): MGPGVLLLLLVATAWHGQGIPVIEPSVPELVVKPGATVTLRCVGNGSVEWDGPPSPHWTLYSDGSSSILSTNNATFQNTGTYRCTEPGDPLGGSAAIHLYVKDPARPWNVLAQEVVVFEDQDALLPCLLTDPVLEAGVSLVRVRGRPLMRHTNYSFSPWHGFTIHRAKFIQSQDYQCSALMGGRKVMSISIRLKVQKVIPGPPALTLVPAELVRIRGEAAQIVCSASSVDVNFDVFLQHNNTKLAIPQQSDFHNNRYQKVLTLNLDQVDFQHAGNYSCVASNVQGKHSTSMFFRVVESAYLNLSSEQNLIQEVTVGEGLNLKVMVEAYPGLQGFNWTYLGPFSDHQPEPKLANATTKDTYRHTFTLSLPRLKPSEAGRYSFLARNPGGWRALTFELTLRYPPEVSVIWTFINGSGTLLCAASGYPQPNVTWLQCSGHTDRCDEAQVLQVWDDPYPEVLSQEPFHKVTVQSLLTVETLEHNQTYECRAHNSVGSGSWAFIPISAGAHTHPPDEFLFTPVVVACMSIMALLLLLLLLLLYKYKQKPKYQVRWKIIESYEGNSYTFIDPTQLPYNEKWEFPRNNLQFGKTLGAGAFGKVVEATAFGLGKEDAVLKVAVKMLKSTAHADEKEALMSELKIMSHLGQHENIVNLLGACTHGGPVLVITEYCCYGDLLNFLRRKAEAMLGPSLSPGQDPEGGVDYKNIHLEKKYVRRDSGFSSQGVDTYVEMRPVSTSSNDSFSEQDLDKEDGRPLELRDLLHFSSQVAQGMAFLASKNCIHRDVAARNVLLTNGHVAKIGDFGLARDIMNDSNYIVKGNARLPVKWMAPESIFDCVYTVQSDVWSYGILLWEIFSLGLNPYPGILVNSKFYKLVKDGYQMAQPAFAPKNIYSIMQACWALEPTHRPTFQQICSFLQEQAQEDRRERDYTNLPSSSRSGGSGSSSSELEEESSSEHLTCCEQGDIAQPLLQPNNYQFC

Q: With NC(=O)c1ccc(Oc2nccc(-c3c(-c4ccc(F)cc4)ncn3C3CCNCC3)n2)cc1 as the compound, how does the inhibition read?
A: 6.15%

Q: Which inhibition does the source give for COc1ccc(-c2ccc3c(NC(=O)C4CC4)n[nH]c3n2)cc1 here?
A: 1.62%

Q: For Cc1ccc(C(=O)NC2CCC2)cc1-c1ccc(C(=O)NCC2CC2)cc1, which inhibition is on record?
A: 4.65%

Q: With CN(c1ccc(NC(=O)Nc2c(Cl)cccc2Cl)cc1)c1ccnc(Nc2cccc(CS(C)(=O)=O)c2)n1 as the compound, how does the inhibition read?
A: 96.2%

Q: Which inhibition does the source give for O=C(Nc1ccc(Oc2ccc3[nH]c(NC(=O)c4ccccc4)nc3c2)cc1)Nc1cc(C(F)(F)F)ccc1F here?
A: 48.1%

Q: For Clc1ccc(CNc2nccc(-c3cnn4ncccc34)n2)cc1, which inhibition is on record?
A: 10.5%

Q: For NC(=O)c1cc(-c2ccc(F)cc2)cc(-c2ccncc2)c1N, which inhibition is on record?
A: 15.4%

Q: NS(=O)(=O)c1ccc(Nc2cc(-c3ccc(O)c(F)c3)n[nH]2)cc1 was tested. Which inhibition did it give?
A: 23.6%

Q: For CCc1nccc2c1nc(-c1nonc1N)n2CC, which inhibition is on record?
A: 1.95%

Q: How did the inhibition turn out when Fc1ccc(-c2ncn(C3CCNCC3)c2-c2ccnc(Oc3ccc4c(c3)OCO4)n2)cc1 was run?
A: 12.1%

Q: For CS(=O)(=O)CCNCc1cc(-c2cc3c(Nc4ccc(OCc5cccc(F)c5)c(Cl)c4)ncnc3s2)cs1, which inhibition is on record?
A: 7.82%

Q: With CCc1cccc(CC)c1/C=C/c1cncc(C(=O)NC)c1 as the compound, how does the inhibition read?
A: 6.91%

Q: How did the inhibition turn out when COc1ccc(C2=C(N3CCc4ccccc43)C(=O)NC2=O)cc1 was run?
A: 4.23%

Q: How did the inhibition turn out when COc1cccc(/C=N/Nc2ncnc3c2cnn3-c2cccc(OC)c2)c1 was run?
A: 6.37%

Q: Which inhibition does the source give for N#Cc1ccc(Oc2nccc(-c3c(-c4ccc(F)cc4)ncn3C3CCNCC3)n2)cc1 here?
A: 9.12%

Q: For O=C(Nc1n[nH]c2cc(-c3ccccc3)ccc12)C1CC1, which inhibition is on record?
A: 5.1%

Q: For FC(F)(F)c1cccc(Nc2nccc(-c3cnn4nc(-c5ccccc5)ccc34)n2)c1, which inhibition is on record?
A: 16.4%

Q: Which inhibition does the source give for COC(=O)Nc1nc2ccc(Sc3ccc(NC(=O)Nc4cc(C(F)(F)F)ccc4F)cc3)cc2[nH]1 here?
A: 3.42%

Q: NC(=O)c1cc(-c2ccncc2)cc(-c2ccccc2)c1N was tested. Which inhibition did it give?
A: 64.8%

Q: Fc1ccc(-c2ncn(CCCN3CCOCC3)c2-c2ccncc2)cc1 was tested. Which inhibition did it give?
A: 1.37%

Q: Which inhibition does the source give for O=C1Nc2ccccc2/C1=C/Nc1ccc(-n2cncn2)cc1 here?
A: 34.5%

Q: With CS(=O)(=O)CCNCc1ccc(-c2ccc3ncnc(Nc4ccc(OCc5ccccc5)c(Br)c4)c3c2)o1 as the compound, how does the inhibition read?
A: 6.06%

Q: With O=C(Nc1n[nH]c2nc(-c3ccc(O)cc3)c(Br)cc12)C1CC1 as the compound, how does the inhibition read?
A: 6.92%

Q: Which inhibition does the source give for CCN(CC)Cc1ccc(Nc2nccc(-c3cnn4ncccc34)n2)cc1 here?
A: 68.9%

Q: For COc1cc2ncn(-c3cc(OCc4ccccc4C(F)(F)F)c(C(C)=O)s3)c2cc1OC, which inhibition is on record?
A: 10.8%

Q: For O=C(Nc1n[nH]c2nc(-c3ccco3)ccc12)C1CC1, which inhibition is on record?
A: 2.62%

Q: For Nc1nccc(-c2c(-c3ccc(F)cc3)ncn2C2CCC(O)CC2)n1 (stereo not drawn), which inhibition is on record?
A: 14.7%

Q: How did the inhibition turn out when C/C(Nc1ccc(S(N)(=O)=O)cc1)=C1/C(=O)Nc2ccccc21 was run?
A: 50.6%

Q: For O=C1NC(=O)C(c2cccc(Cl)c2)=C1Nc1ccc(Cl)c(C(=O)O)c1, which inhibition is on record?
A: 10.7%

Q: O=C(Nc1n[nH]c2cc(-c3cc(F)ccc3F)ccc12)C1CC1 was tested. Which inhibition did it give?
A: 2.78%

Q: How did the inhibition turn out when COc1ccc2cc(-c3c(-c4ccncc4)nc(-c4ccc(S(C)(=O)=O)cc4C)n3C)ccc2c1 was run?
A: -1.08%

Q: Which inhibition does the source give for Fc1ccc(-c2ncn(C3CCNCC3)c2-c2ccnc(Oc3ccc(F)c(F)c3)n2)cc1 here?
A: 7.56%

Q: For CCc1ccc(Oc2nccc(-c3c(-c4ccc(F)cc4)ncn3C3CCNCC3)n2)cc1, which inhibition is on record?
A: 6.16%

Q: CCC(=O)Nc1ccc(C)c(-c2ccc(C(=O)NCC3CC3)cc2)c1 was tested. Which inhibition did it give?
A: 2.95%

These compounds were tested against Tyrosine-protein kinase Fyn (Homo sapiens) (UniProt P06241). Conditions: at 0.1 µM.
Tyrosine-protein kinase Fyn (Homo sapiens), sequence (P06241 2-537 limits assumed): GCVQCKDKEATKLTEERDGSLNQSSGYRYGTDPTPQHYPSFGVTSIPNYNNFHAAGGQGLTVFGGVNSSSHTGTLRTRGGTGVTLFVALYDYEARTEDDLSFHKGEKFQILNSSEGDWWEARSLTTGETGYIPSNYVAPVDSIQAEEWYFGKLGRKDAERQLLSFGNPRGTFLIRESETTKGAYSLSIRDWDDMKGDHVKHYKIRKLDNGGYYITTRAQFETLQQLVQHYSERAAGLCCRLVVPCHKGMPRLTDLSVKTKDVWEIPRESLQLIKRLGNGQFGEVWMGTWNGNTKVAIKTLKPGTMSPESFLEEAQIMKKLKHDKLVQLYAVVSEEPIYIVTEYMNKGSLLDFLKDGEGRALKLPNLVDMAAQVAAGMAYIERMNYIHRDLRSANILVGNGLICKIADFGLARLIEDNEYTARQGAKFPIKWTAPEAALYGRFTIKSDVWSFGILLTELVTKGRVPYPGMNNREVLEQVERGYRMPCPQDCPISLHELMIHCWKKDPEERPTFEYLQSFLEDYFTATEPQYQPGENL

Q: For NC(=O)c1ccc(Oc2nccc(-c3c(-c4ccc(F)cc4)ncn3C3CCNCC3)n2)cc1, which inhibition is on record?
A: 2.66%

Q: COc1ccc(-c2ccc3c(NC(=O)C4CC4)n[nH]c3n2)cc1 was tested. Which inhibition did it give?
A: 1.9%

Q: For Cc1ccc(C(=O)NC2CCC2)cc1-c1ccc(C(=O)NCC2CC2)cc1, which inhibition is on record?
A: 0.98%

Q: How did the inhibition turn out when CN(c1ccc(NC(=O)Nc2c(Cl)cccc2Cl)cc1)c1ccnc(Nc2cccc(CS(C)(=O)=O)c2)n1 was run?
A: 2.74%

Q: For O=C(Nc1ccc(Oc2ccc3[nH]c(NC(=O)c4ccccc4)nc3c2)cc1)Nc1cc(C(F)(F)F)ccc1F, which inhibition is on record?
A: 3.06%

Q: Which inhibition does the source give for Clc1ccc(CNc2nccc(-c3cnn4ncccc34)n2)cc1 here?
A: -1.29%

Q: NC(=O)c1cc(-c2ccc(F)cc2)cc(-c2ccncc2)c1N was tested. Which inhibition did it give?
A: 0.07%

Q: How did the inhibition turn out when NS(=O)(=O)c1ccc(Nc2cc(-c3ccc(O)c(F)c3)n[nH]2)cc1 was run?
A: 0.43%

Q: For CCc1nccc2c1nc(-c1nonc1N)n2CC, which inhibition is on record?
A: 2.96%

Q: How did the inhibition turn out when Fc1ccc(-c2ncn(C3CCNCC3)c2-c2ccnc(Oc3ccc4c(c3)OCO4)n2)cc1 was run?
A: 1.06%

Q: With CS(=O)(=O)CCNCc1cc(-c2cc3c(Nc4ccc(OCc5cccc(F)c5)c(Cl)c4)ncnc3s2)cs1 as the compound, how does the inhibition read?
A: 0.55%

Q: How did the inhibition turn out when CCc1cccc(CC)c1/C=C/c1cncc(C(=O)NC)c1 was run?
A: 3.51%

Q: COc1ccc(C2=C(N3CCc4ccccc43)C(=O)NC2=O)cc1 was tested. Which inhibition did it give?
A: 2.77%

Q: How did the inhibition turn out when COc1cccc(/C=N/Nc2ncnc3c2cnn3-c2cccc(OC)c2)c1 was run?
A: 2.39%

Q: For N#Cc1ccc(Oc2nccc(-c3c(-c4ccc(F)cc4)ncn3C3CCNCC3)n2)cc1, which inhibition is on record?
A: -0.87%

Q: For O=C(Nc1n[nH]c2cc(-c3ccccc3)ccc12)C1CC1, which inhibition is on record?
A: 1.14%

Q: How did the inhibition turn out when FC(F)(F)c1cccc(Nc2nccc(-c3cnn4nc(-c5ccccc5)ccc34)n2)c1 was run?
A: 0.72%

Q: COC(=O)Nc1nc2ccc(Sc3ccc(NC(=O)Nc4cc(C(F)(F)F)ccc4F)cc3)cc2[nH]1 was tested. Which inhibition did it give?
A: -1.41%

Q: For NC(=O)c1cc(-c2ccncc2)cc(-c2ccccc2)c1N, which inhibition is on record?
A: 6.39%

Q: Which inhibition does the source give for Fc1ccc(-c2ncn(CCCN3CCOCC3)c2-c2ccncc2)cc1 here?
A: -0.55%

Q: For O=C1Nc2ccccc2/C1=C/Nc1ccc(-n2cncn2)cc1, which inhibition is on record?
A: 2.68%

Q: Which inhibition does the source give for CS(=O)(=O)CCNCc1ccc(-c2ccc3ncnc(Nc4ccc(OCc5ccccc5)c(Br)c4)c3c2)o1 here?
A: -0.04%

Q: O=C(Nc1n[nH]c2nc(-c3ccc(O)cc3)c(Br)cc12)C1CC1 was tested. Which inhibition did it give?
A: 5.98%

Q: With CCN(CC)Cc1ccc(Nc2nccc(-c3cnn4ncccc34)n2)cc1 as the compound, how does the inhibition read?
A: -1.69%

Q: For COc1cc2ncn(-c3cc(OCc4ccccc4C(F)(F)F)c(C(C)=O)s3)c2cc1OC, which inhibition is on record?
A: 1.85%

Q: For O=C(Nc1n[nH]c2nc(-c3ccco3)ccc12)C1CC1, which inhibition is on record?
A: 1.1%

Q: With Nc1nccc(-c2c(-c3ccc(F)cc3)ncn2C2CCC(O)CC2)n1 (stereo not drawn) as the compound, how does the inhibition read?
A: 1.57%

Q: Which inhibition does the source give for C/C(Nc1ccc(S(N)(=O)=O)cc1)=C1/C(=O)Nc2ccccc21 here?
A: 1.2%

Q: For O=C1NC(=O)C(c2cccc(Cl)c2)=C1Nc1ccc(Cl)c(C(=O)O)c1, which inhibition is on record?
A: 0.43%

Q: For O=C(Nc1n[nH]c2cc(-c3cc(F)ccc3F)ccc12)C1CC1, which inhibition is on record?
A: 2.47%

Q: Which inhibition does the source give for COc1ccc2cc(-c3c(-c4ccncc4)nc(-c4ccc(S(C)(=O)=O)cc4C)n3C)ccc2c1 here?
A: 1.95%

Q: For Fc1ccc(-c2ncn(C3CCNCC3)c2-c2ccnc(Oc3ccc(F)c(F)c3)n2)cc1, which inhibition is on record?
A: -4.18%

Q: With CCc1ccc(Oc2nccc(-c3c(-c4ccc(F)cc4)ncn3C3CCNCC3)n2)cc1 as the compound, how does the inhibition read?
A: 1.83%

Q: CCC(=O)Nc1ccc(C)c(-c2ccc(C(=O)NCC3CC3)cc2)c1 was tested. Which inhibition did it give?
A: 1.58%
